# From the supplement of paper PMC3334620
# The full ranking holds about 33,000 sequences; the median of “E-score (-0.5 to 0.5)” is about -0.043, and the highest 2% start at about 0.37. Only a selection was taken, and the highest values are over-represented in it overall.
# Molecular target: T1, Upc2 (UniProt Q12151)
# T1 sequence: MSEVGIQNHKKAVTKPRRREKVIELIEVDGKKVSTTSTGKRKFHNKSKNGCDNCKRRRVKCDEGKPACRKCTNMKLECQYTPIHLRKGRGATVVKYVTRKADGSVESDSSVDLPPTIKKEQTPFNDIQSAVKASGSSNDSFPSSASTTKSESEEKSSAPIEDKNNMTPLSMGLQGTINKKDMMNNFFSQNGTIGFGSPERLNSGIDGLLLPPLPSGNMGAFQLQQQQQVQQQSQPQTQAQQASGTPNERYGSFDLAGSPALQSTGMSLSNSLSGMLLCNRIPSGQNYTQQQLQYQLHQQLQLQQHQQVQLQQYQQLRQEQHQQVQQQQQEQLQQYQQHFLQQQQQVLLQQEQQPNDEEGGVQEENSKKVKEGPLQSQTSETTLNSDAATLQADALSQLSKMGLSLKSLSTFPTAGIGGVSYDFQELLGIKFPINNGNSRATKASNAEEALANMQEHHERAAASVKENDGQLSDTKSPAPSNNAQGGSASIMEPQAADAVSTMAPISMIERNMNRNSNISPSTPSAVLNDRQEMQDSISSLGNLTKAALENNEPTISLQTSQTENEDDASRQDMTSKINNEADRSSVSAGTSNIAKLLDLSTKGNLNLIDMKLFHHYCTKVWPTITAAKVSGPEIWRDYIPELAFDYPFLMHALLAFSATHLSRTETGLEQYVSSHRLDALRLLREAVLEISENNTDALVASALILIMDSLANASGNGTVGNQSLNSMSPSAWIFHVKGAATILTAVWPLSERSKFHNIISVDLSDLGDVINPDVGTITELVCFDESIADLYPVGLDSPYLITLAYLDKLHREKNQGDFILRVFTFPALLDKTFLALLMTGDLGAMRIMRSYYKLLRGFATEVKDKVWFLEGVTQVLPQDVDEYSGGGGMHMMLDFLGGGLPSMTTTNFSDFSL
# Assay: PBM E-score (8-mer binding enrichment) (E-score (-0.5 to 0.5)); higher = stronger / more preferred TF binding
# Conditions: protein concentration: 200 nM; construct: GST-full length
# Description: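 Universal 'all 10-mer' protein binding microarrays (Agilent AMADID 015681) probed with GST-tagged S. cerevisiae TFs (full-length or DBD) made by in vitro transcription/translation (PURExpress), about 100-200 nM. Bound TF was detected with fluorescent anti-GST. Each ungapped 8-mer (which stands for itself and its reverse complement) is scored by the PBM enrichment score (E-score), a modified Wilcoxon-Mann-Whitney statistic from -0.5 to +0.5, computed with the Universal PBM Analysis Suite. Scale: above 0.35 generally sequence-specific binding.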
row,Sequence,PBM E-score
1,GTACGAAA,0.442
2,ACGACGTG,0.351
3,AGCGAGTG,0.204
4,GTTGTGAA,0.00742
5,GATCAGCC,-0.29
6,AGTTTATA,0.129
7,AGTATACG,0.455
8,GAGGTAGA,-0.0305
9,ATCGAGGG,-0.0211
10,GGTAACGA,0.346
11,ACTGCGCC,-0.147
12,ACGATACT,0.313
13,CATTTAGC,-0.0255
14,CTGTACTC,0.00852
15,AAGTATAC,0.306
16,CGTTTGCA,0.395
17,GACGAGAC,0.0394
18,ACCCCTGC,-0.412
19,AACCCAAC,0.00517
20,ACCCGTCA,-0.119
21,TCAGCCAA,-0.177
22,CCGGTACC,-0.196
23,ATAGATCC,-0.0535
24,TCGAGAGA,0.0401
25,GCAGTAGC,-0.174

row,Sequence,PBM E-score
1,GGGAGGAA,-0.119
2,GGTTACGA,0.408
3,TATTCACA,0.101
4,CTCGTTCC,0.479
5,ACAATCCA,-0.0823
6,TGTCGACA,0.063
7,CACTCGAA,0.0152
8,AGGTTACG,0.221
9,CGGTCGGA,-0.0376
10,ATTTGCAA,0.0573
11,GACCCACA,0.0499
12,TGTACAAA,0.0122
13,AAACGGAT,0.37
14,CACGAACC,0.101
15,GGCGTAAA,0.279
16,CAGTAACA,-0.0459
17,CGTTCCCC,0.333
18,ATCTCGTG,0.124
19,ACGAACGG,0.387
20,CTTCGTTA,0.345
21,CTCTGTCC,-0.116
22,GCAATTAC,-0.0538
23,CACGAAAC,0.0525
24,AACATCCA,-0.0529
25,CACGATTC,0.258

row,Sequence,PBM E-score
1,CTTCGTGC,-0.0549
2,CCGTAGCA,0.0702
3,AGCTCACT,-0.138
4,CCTCGTAG,0.389
5,CGGGACCC,-0.177
6,GACGAGCC,-0.00056
7,ACGAGCCG,0.371
8,GGAACGAA,0.464
9,AAATCGTC,0.14
10,ATCTATAC,0.287
11,GAATTAGC,-0.0225
12,ACGTACAG,0.3
13,CGTATGTA,0.387
14,CTATGGAA,-0.161
15,AATCAAAA,-0.0286
16,TACGAATA,0.415
17,GGTCCCCA,-0.24
18,GATCGTGC,0.0519
19,CTTACAGC,-0.0579
20,CCGGGCAC,-0.214
21,AGCGACTA,0.154
22,AGTACCGC,0.1
23,ACAAATCT,0.0248
24,ACACTGCA,-0.0747
25,ACACGGGC,-0.0605

row,Sequence,PBM E-score
1,TGCAACAA,-0.117
2,CGCTCGTA,0.466
3,CACGAACG,0.343
4,AGTTATAC,0.333
5,CTTAGATC,-0.0871
6,AACGAGGT,0.448
7,CGCGTTCA,0.242
8,TCAGGCAA,-0.146
9,ATTCGTTC,0.428
10,AGCCGTAA,0.279
11,AAGTCGTG,-0.0736
12,ACGACGCT,0.361
13,TAATGCTA,-0.11
14,GTGTACCA,0.0546
15,ACCGTATA,0.478
16,CCTTTAAG,-0.158
17,TGCTAGCA,-0.0249
18,GTTCGTAA,0.424
19,CCAATAGC,-0.22
20,AACGACCG,0.403
21,GACGTTAA,0.154
22,GCTCTCAC,-0.32
23,AGTAAAGC,-0.0204
